TIM10 inh = inhibits growth of TIM10 yeast strain | S. cerevisiae TIM10 strain growth, BacTiter-Glo luminescence, 24 h | inhibition, % at 10 µM | AID 463195 | 330,000 compounds, 1.4% hits;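 active = inhibition of 40% or more at the single tested concentration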;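 also: wild-type TIM10 isogenic control strain grown at permissive 25 °C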
tim23-1 inh = inhibits growth of tim23-1 mutant yeast; S. cerevisiae tim23-1 growth, BacTiter-Glo luminescence, 24 h; AID 463212; 330,000 compounds, 1.3% hits; inhibition, % at 20 µM;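 active = growth inhibition of the mutant yeast at or above 50%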;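 also: temperature-sensitive mutant grown at 25 °C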
PfHsp90 yeast 2 = reduces growth (ATP signal) of yeast expressing P. falciparum Hsp90 | 310,000 compounds, 0.32% hits | S. cerevisiae expressing PfHsp90, BacTiter-Glo ATP, 48 h; yeast lacking PDR1 and PDR3 efflux regulators | AID 504621 | inhibition, % at 9.4 µM;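 active = every replicate shows inhibition above about 80%, whatever the replicate mean, limit read from the data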
tim10-1 inh = tim10-1 yeast growth inhibition; 330,000 compounds, 2.2% hits; inhibition, % at 20 µM; AID 463190; S. cerevisiae tim10-1 ts strain growth, BacTiter-Glo, 24 h;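 active = inhibition of at least 40%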;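 also: mutant grown at 25 °C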
SKKanGAS inh = SKKanGAS growth inhibition; 300,000 compounds, 1.3% hits; inhibition, % at 7.5 µM; S. pyogenes SKKanGAS, kanamycin growth, BacTiter-Glo, 6 h;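 active = mean replicate score, as percent of positive control median, at least 50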;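 also: strain carries kanamycin resistance gene driven by streptokinase promoter and grows in 40 µg/ml kanamycin; loss of luminescence reflects streptokinase promoter inhibition or plain growth inhibition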
tim10-1 confirm = tim10-1 yeast growth inhibition, confirmed; shares compounds with tim10-1 inh; S. cerevisiae tim10-1 ts strain growth, BacTiter-Glo, 24 h; inhibition, % at 20 µM; 7,400 compounds, 56% hits; AID 463213;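 active = inhibition of yeast growth at or above a set limit in either of two repeat tests at 20 µM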;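 also: tim10-1 mutant grown at permissive 25 °C to find synthetic lethal compounds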
Numbers stand for hits. The list is not random: actives were taken first. Their share in the collection is about 4.4%.

O=C(N/N=C/c1ccc([N+](=O)[O-])o1)c1cc(-c2ccc(-c3ccccc3)cc2)nc2ccccc12 was read as TIM10 inh inactive, tim23-1 inh inactive, PfHsp90 yeast 2 inactive, tim10-1 inh 55.7, SKKanGAS inh 74.1 and tim10-1 confirm 41.5.
`CCCn1c2ccc(C)cc2c2n[nH]c(=S)nc21` gave TIM10 inh inactive, tim23-1 inh inactive, PfHsp90 yeast 2 inactive, tim10-1 inh 45.5, SKKanGAS inh inactive and tim10-1 confirm inactive.
`c1ccc(CSc2ncn(-c3ccccc3)n2)cc1` gave TIM10 inh inactive, tim23-1 inh inactive, PfHsp90 yeast 2 inactive, tim10-1 inh inactive and SKKanGAS inh inactive.
Screening COc1ccc(C(=O)N2CCc3[nH]nc(-c4ccccc4)c3C2)cc1 returned TIM10 inh inactive, tim23-1 inh inactive, PfHsp90 yeast 2 inactive, tim10-1 inh inactive and SKKanGAS inh inactive.
COc1ccc(CCNC(=O)Nc2cccs2)c(OC)c1 was read as TIM10 inh inactive, tim23-1 inh inactive, PfHsp90 yeast 2 inactive, tim10-1 inh 41, SKKanGAS inh inactive and tim10-1 confirm 36.
COc1ccc(N2CCN(Cc3nc(N)nc(N4CCCc5ccccc54)n3)CC2)cc1 was read as TIM10 inh inactive, tim23-1 inh inactive, PfHsp90 yeast 2 inactive, tim10-1 inh 40, SKKanGAS inh inactive and tim10-1 confirm inactive.
Screening c1ccc2c(c1)ncn2CCOCCOCCn1cnc2ccccc21 returned TIM10 inh inactive, tim23-1 inh inactive, PfHsp90 yeast 2 inactive, tim10-1 inh inactive and SKKanGAS inh inactive.
Screening CCC(=O)Nn1cnc2c(c1=O)C1(CCCCC1)Cc1ccccc1-2 returned TIM10 inh inactive, tim23-1 inh inactive, PfHsp90 yeast 2 inactive, tim10-1 inh 50.1, SKKanGAS inh inactive and tim10-1 confirm 36.8.
CN(C)CCCN(C(=O)c1ccc(S(=O)(=O)N2CCc3ccccc32)cc1)c1nc2ccc(Cl)cc2s1 was read as TIM10 inh inactive, tim23-1 inh inactive, PfHsp90 yeast 2 inactive, tim10-1 inh 43.5, SKKanGAS inh inactive and tim10-1 confirm 34.2.
For Cc1cc(-c2nc3ccccc3o2)c2ccccc2n1 the results were TIM10 inh inactive, tim23-1 inh inactive, tim10-1 inh 40.8, SKKanGAS inh inactive and tim10-1 confirm inactive.
For CC(=O)Oc1ccc2occ(-c3ccccc3)c2c1 the results were TIM10 inh inactive, tim23-1 inh inactive, PfHsp90 yeast 2 inactive, tim10-1 inh inactive and SKKanGAS inh inactive.
For Nc1ccccc1-c1nnc(-c2ccc(-c3ccccc3)cc2)o1 the results were TIM10 inh inactive, tim23-1 inh inactive, tim10-1 inh 46.8, SKKanGAS inh inactive and tim10-1 confirm inactive.
Cc1ccc(S(=O)(=O)N2CCN(C(=O)Cn3c(=O)cnc4ccccc43)CC2)cc1 was read as TIM10 inh inactive, tim23-1 inh inactive, PfHsp90 yeast 2 inactive and tim10-1 inh inactive.
Screening COc1ccc(C2C=C(C34CC5CC(CC(C5)C3)C4)NC(=S)N2)cc1OC (stereo not drawn) returned TIM10 inh inactive, tim23-1 inh inactive, PfHsp90 yeast 2 inactive, tim10-1 inh 55.6, SKKanGAS inh inactive and tim10-1 confirm inactive.
Screening COc1ccc(CC(=O)Nc2ccc(/C(C)=N\NC(=O)c3ccc(Br)o3)cc2)cc1 returned TIM10 inh inactive, tim23-1 inh inactive, PfHsp90 yeast 2 inactive, tim10-1 inh inactive and SKKanGAS inh inactive.
Screening O=C(/C=C/c1ccccc1)N(c1ccccn1)C1CCCCC1 returned TIM10 inh inactive, tim23-1 inh inactive, PfHsp90 yeast 2 inactive, tim10-1 inh 43, SKKanGAS inh inactive and tim10-1 confirm inactive.
For COc1ccc(C(CNC(=O)c2oc3cc(Br)ccc3c2C)N2CCCCC2)cc1 (stereo not drawn) the results were TIM10 inh inactive, tim23-1 inh inactive, PfHsp90 yeast 2 inactive, tim10-1 inh 42, SKKanGAS inh inactive and tim10-1 confirm inactive.
Screening Cc1nnc(-c2cccc(Br)c2)c2cn(-c3cccc(Br)c3)nc12 returned TIM10 inh inactive, tim23-1 inh inactive, PfHsp90 yeast 2 inactive, tim10-1 inh inactive and SKKanGAS inh inactive.
Screening COc1ccc(C(=O)NC(=S)Nc2ccccc2F)cc1 returned TIM10 inh inactive, tim23-1 inh inactive, PfHsp90 yeast 2 inactive, tim10-1 inh inactive and SKKanGAS inh inactive.
CCOC(=O)c1ccc(NC(=O)c2cc3ccccc3o2)cc1 was read as TIM10 inh inactive, tim23-1 inh inactive, PfHsp90 yeast 2 inactive, tim10-1 inh inactive and SKKanGAS inh inactive.
Screening Cc1cccc(NCC(=O)N/N=C\c2ccc[nH]2)c1 returned TIM10 inh inactive, tim23-1 inh inactive, PfHsp90 yeast 2 inactive, tim10-1 inh inactive and SKKanGAS inh inactive.
`COc1ccc(S(=O)(=O)N2CCOCC2)cc1NC(=O)Cc1coc2cc(C)c(C)cc12` gave TIM10 inh inactive, tim23-1 inh inactive, PfHsp90 yeast 2 inactive, tim10-1 inh inactive and SKKanGAS inh inactive.
For Cc1cc(OCC(=O)OCC(=O)NCC2CCCO2)ccc1Cl (stereo not drawn) the results were TIM10 inh inactive, tim23-1 inh inactive, PfHsp90 yeast 2 inactive and tim10-1 inh inactive.
CC(=O)c1ccc(OCc2cc(C(=O)N3CCN(C4CCCC4)C(=O)C3)no2)cc1 was read as TIM10 inh inactive, tim23-1 inh inactive, PfHsp90 yeast 2 inactive, tim10-1 inh inactive and SKKanGAS inh inactive.
CCOC(=O)c1c(C)[nH]c(=S)c(C#N)c1-c1ccc(Cl)cc1 was read as TIM10 inh inactive, tim23-1 inh inactive, PfHsp90 yeast 2 inactive, tim10-1 inh 54, SKKanGAS inh inactive and tim10-1 confirm inactive.
CC1=C/C(=C(/c2cc(C)c(O)c(Br)c2)c2ccccc2S(=O)(=O)O)C=C(Br)C1=O was read as TIM10 inh inactive, tim23-1 inh inactive, PfHsp90 yeast 2 inactive, tim10-1 inh 54.2, SKKanGAS inh inactive and tim10-1 confirm 43.8.
For COc1cc(NC(=O)CN2C(=O)c3ccccc3S2(=O)=O)cc(OC)c1 the results were TIM10 inh inactive, tim23-1 inh inactive and tim10-1 inh inactive.
Screening CC(C)C(c1nnnn1C1CCCCC1)N1CCCc2ccccc21 (stereo not drawn) returned TIM10 inh inactive, tim23-1 inh inactive, PfHsp90 yeast 2 inactive, tim10-1 inh 44, SKKanGAS inh inactive and tim10-1 confirm inactive.
For CC(C)C(=O)N1CCN(c2ccccc2NC(=O)c2ccc([N+](=O)[O-])o2)CC1 the results were TIM10 inh inactive, tim23-1 inh inactive, PfHsp90 yeast 2 inactive, tim10-1 inh 59.1, SKKanGAS inh inactive and tim10-1 confirm 56.1.
For CC1(C)Oc2c(ccc(O)c2CN2CCOCC2)C2=C1CCCC2 the results were PfHsp90 yeast 2 inactive.

Screening data as filed in PubChem.
